From PubChem BioAssay (Tox21)
Inconclusive results are not listed. Where a call stands in place of a potency, no number is given. Active and inactive are the calls of the source. The call rests on the fitted dose curve; in most records, active means well fitted cell-killing curve with a large enough effect in the repeat runs; inconclusive means weak or mixed curves, or effect the other way; inactive means flat fitted curve, though single readings scatter.

Experiment: cAMP Responsive Elements (CRE) small molecule antagonists, cell-based qHTS assay: qHTS cell viability counter screen (AID 2060913); further: nearly all actives have a fitted effect of over 40% in size
Settings: CRE-bla HEK293T viability, CellTiter-Glo luminescence, 5 h; series mostly up to 92.4 µM
Excerpt: U.S. Tox21 Program National Center for Advancing Translational Sciences [NCATS] Division of Preclinical Innovation [DPI] U.S. Environmental Protection Agency [EPA] National Institutes of Environmental Health Sciences [NIEHS] National Toxicology Program [NTP] U.S. Food and Drug Administration [FDA] Tox21 Assay Overview: CREB (cyclic-AMP Responsive Element Binding Protein) is a cellular transcription factor. It binds to certain DNA sequences called cAMP Responsive Elements (CRE) and regulates the transcription of the genes. […] This cell line can be used to find agonists/antagonists of the cyclic AMP signaling pathway. The activation of the report gene under culture conditions can be detected by fluorescence intensity. This cell line has been used to screen the Tox21 10K compound library to identify agonists that induce oxidative stress. The cytotoxicity of the Tox21 compound library against the CRE-bla cell line was tested in parallel by measuring the cell viability using CellTiter-Glo assay (Promega, Madison, WI) in the same wells.
Tox21 Assay Protocol Summary: CRE-bla Hek 293T cells were suspended in assay medium (DMEM containing 10% dialyzed FBS, 0.1 mM NEAA, 1 mM sodium pyruvate and 25 mM HEPES) and dispensed at 2,000 cells/4 uL /well into 1536-well black wall/clear bottom plates using a Multidrop Combi (ThermoFisher Scientific, Waltham, MA) dispenser. After the assay plates were incubated at 37 C/5% CO2 for 18 hrs, 23 nL of compounds dissolved in DMSO, positive controls or DMSO only was transferred to the assay plate by a pintool workstation (Kalypsys, San Diego, CA), followed by addition of 1 uL of 1.25uM NKH477 (0.25 uM as final concentration) in assay medium using a Flying Reagent Dispenser (Aurora Discovery, San Diego, CA). The plates were incubated at 37 C and 5% CO2 for 3 hrs. Then 1 uL of LiveBLAzer B/G FRET substrate (Invitrogen, Carlsbad, CA) was added to each well using Bioraptr Flying Reagent Dispenser (FRD, Aurora Discovery, San Diego, CA). The plates were incubated at room temperature for 2 h, then fluorescence intensities were measured using an Envision plate reader (PerkinElmer, Shelton, CT) at Excitation 405nm, Emission 460nm and 530nm. The % activity was determined from the ratio of 460nm/530nm. For cell viability readout that measures cytotoxicity, 4 uL /well of CellTiter-Glo reagent was added into the assay plates using Bioraptr FRD. After 30 min incubation at room temperature, the luminescence intensity in the assay plates was measured using a ViewLux (PerkinElmer, Shelton, CT) plate reader.

Row | SMILES | Potency
1 | CC(C)CC(=O)CC(C)C | inactive
2 | O=C(c1ccc(O)cc1O)c1ccc(O)cc1O | inactive
3 | CC1=CC[C@@]23C[C@@H]1C(C)(C)[C@@H]2CC[C@H]3C | inactive
4 | OCCC(F)(F)C(F)(F)C(F)(F)C(F)(F)C(F)(F)C(F)(F)F | inactive
5 | COc1cccc(OC)c1C(=O)O | inactive
6 | CCCCCCCCS(=O)(=O)Cl | inactive
7 | O=C(O)Cn1c(C(=O)Nc2nc(-c3ccccc3Cl)cs2)cc2ccccc21 | inactive
8 | CC1(C)[C@@H]2CC[C@]3(C2)[C@@H]1C(=O)CCC3(C)C | inactive
9 | Cc1[nH]cnc1CN1CCc2c(c3ccccc3n2C)C1=O | inactive
10 | CN1CCC(=C2c3ccccc3CCc3cccnc32)CC1 | inactive
11 | CC1=CCC(O)(C(C)C)CC1 (stereo not given) | inactive
12 | CCCCCc1cccc(=O)o1 | inactive
13 | CN(C)CCOC(c1ccccc1)c1ccccc1 | inactive
14 | C=C(CC(=O)O)C(=O)O | inactive
15 | CCc1ccccc1 | inactive
16 | C1CCCC1 | inactive
17 | O=Cc1cc(O)ccc1Br | inactive
18 | CCC(Cl)CCC(Cl)C(Cl)CC(Cl)C(Cl)C(Cl)CCl (stereo not given) | inactive
19 | CC(C)OC(=O)OCOP(=O)(CO[C@H](C)Cn1cnc2c(N)ncnc21)OCOC(=O)OC(C)C | inactive
20 | C=COC(=O)C(C)(CC)CCC(C)C (stereo not given) | inactive

Row | SMILES | Potency
21 | Brc1cc(Br)cc(Br)c1 | inactive
22 | COc1ccc(-c2cc(C(F)F)nn2-c2ccc(S(N)(=O)=O)cc2)cc1F | inactive
23 | CN(C)CCN(C)CCO | inactive
24 | CC(C)n1c(/C=C/[C@@H](O)C[C@@H](O)CC(=O)O)c(-c2ccc(F)cc2)c2ccccc21 | inactive
25 | Cc1ccc(S(=O)(=O)O)c(C)c1 | inactive
26 | O=C(CCCN1CCC(O)(c2cccc(C(F)(F)F)c2)CC1)c1ccc(F)cc1 | inactive
27 | CCNc1cc(O)ccc1C | inactive
28 | CCCCNc1c(C(=O)OCC)c(C)nc2c1cnn2CC | inactive
29 | On1nnc2ccccc21 | inactive
30 | OC[C@]1(O)OC[C@@H](O)[C@H](O)[C@@H]1O | inactive
31 | O=C(O)Cc1ccc(-c2ccccc2)cc1 | inactive
32 | OCCOCCOCCOCCO | inactive
33 | O=S(=O)(Cl)c1c(Cl)cccc1Cl | inactive
34 | CCOC(=O)NCCC[Si](OCC)(OCC)OCC | inactive
35 | Cc1onc(-c2c(Cl)cccc2Cl)c1C(=O)N[C@@H]1C(=O)N2[C@@H]1SC(C)(C)[C@@H]2C(=O)O | inactive
36 | COc1cc2nc(N(C)CCCNC(=O)C3CCCO3)nc(N)c2cc1OC (stereo not given) | inactive
37 | C[C@H]1C[C@H]2[C@@H]3CCC4=CC(=O)C=C[C@]4(C)[C@H]3C(=O)C[C@]2(C)[C@@]1(O)C(=O)CO | inactive
38 | NC(=O)N/N=C/c1ccc([N+](=O)[O-])o1 | inactive
39 | O=C(O)c1ccc(S(=O)(=O)N(Cl)Cl)cc1 | inactive
40 | O=C1c2ccccc2C(=O)c2c(O)ccc(O)c21 | inactive
